From the supplement of paper PMC13380429
A number with no mark means an inactive call.

Tested on: Vero E6 infected with SARS-CoV-2
Assay: inhibition of SARS-CoV-2 cytopathic effect; higher = more antiviral protection, active = above 15
Settings: 48 h

Row | SMILES | inhibition of SARS-CoV-2 cytopathic effect (1 nM) [%] | inhibition of SARS-CoV-2 cytopathic effect (8.33 nM) [%] | inhibition of SARS-CoV-2 cytopathic effect (100 nM) [%] | inhibition of SARS-CoV-2 cytopathic effect (833.33 nM) [%] | inhibition of SARS-CoV-2 cytopathic effect (10000 nM)
1 | COC(=O)N[C@H](C(=O)N1CCC[C@H]1c1nc(-c2ccc3c(c2)O[C@@H](c2ccccc2)n2c-3cc3cc(-c4c[nH]c([C@@H]5CCCN5C(=O)[C@@H](NC(=O)OC)C(C)C)n4)ccc32)c[nH]1)C(C)C [elbasvir] | 1.03 | 1.52 | 0.09 | -1.19 | -4.27%
2 | COc1cc2c(NC3CCN(CC4CCCCC4)CC3)nc(N3CCCN(C(C)C)CC3)nc2cc1OCCCN1CCCCC1 | 0.74 | -1.71 | -3.06 | 0.36 | -20.7%
3 | NCC(=O)O | 1.39 | -0.35 | 1.12 | -1.32 | 0.49%
4 | C=CC(C)(C)c1cc(/C=C/C(=O)c2ccc(O)cc2)c(OC)cc1O [licochalcone-A] | -0.14 | 0.43 | -0.55 | -9.62 | 8.6%
5 | COC[C@H](C)Oc1cc(O[C@@H](C)Cc2ccccc2)cc(C(=O)Nc2ccc(C(=O)O)cn2)c1 | -1.62 | 2.26 | 1.23 | -0.06 | 0.06%
6 | C[n+]1ccccc1C=NO [pralidoxime] | 1.86 | 0.25 | 0.14 | 0.94 | 1.11%
7 | Cc1ccc2c(c1)[C@H]1CN(C)CC[C@H]1N2 [stobadine] | 1.95 | 2.65 | 1.27 | 1.23 | -0.96%
8 | COc1ccc(Nc2nccc(NCCO)n2)cc1 [cardiogenol-C] | 0.83 | -0.02 | -0.4 | 0.3 | 1.2%
9 | O=[N+]([O-])/N=C1\NCCN1Cc1ccc(Cl)nc1 [imidacloprid] | 0.83 | 5.02 | 6.8 | 5.42 | 3.01%
10 | CCN1CCN(c2ccc(C(C)(C)NC(=O)c3cc4[nH]c5ccccc5c(=O)c4cc3F)cn2)CC1 | 0.53 | -0.52 | 3.59 | 2.28 | 26.8% (active)
11 | O=C(O)c1ccc2cc(-c3ccc(O)c(C45CC6CC(CC(C6)C4)C5)c3)ccc2c1 | 1.24 | 1.61 | -0.4 | -2.65 | -7.34%
12 | CCCCCCCCCCCCCCCC=O [1-hexadecanal] | 0.5 | 2.85 | -0.54 | -0.08 | 1.56%
13 | CN[C@@H]1[C@@H](O)[C@@H](O[C@@H]2[C@@H](O)[C@H](O[C@H]3O[C@H](CN)[C@@H](O)[C@H](O)[C@H]3O)[C@@H](N)C[C@H]2NC(=O)[C@@H](O)CN)OC[C@]1(C)O [isepamicin] | -2.06 | 1 | 3.72 | -1.29 | -1.06%
14 | CC1(C)OC[C@@H](COC(=O)CCc2ccc(OC[C@@H](O)CNCCNC(=O)N3CCOCC3)cc2)O1 [landiolol] | -7.81 | -4.59 | -1.18 | -1.43 | -1.67%
15 | CCN(CC)CCNC(=O)c1c(C)[nH]c(/C=C2\C(=O)Nc3ccc(F)cc32)c1C [sunitinib] | 0.55 | -1.31 | 2.08 | -2.15 | 30.3% (active)
16 | NS(=O)(=O)Cc1noc2ccccc12 [zonisamide] | -1.19 | -3.86 | -0.76 | 0.73 | -2.23%
17 | Oc1ccc(C2(c3ccccc3F)CCC(F)(F)CC2)cc1 | 1.54 | -0.41 | -0.21 | -1.05 | 0%
18 | COc1ccccc1OCC(O)CN1CCN(CC(=O)Nc2c(C)cccc2C)CC1 (stereo not given) [ranolazine] | 0.1 | -0.38 | -2.33 | 0.17 | -0.73%
